# Bioassay records (PubChem BioAssay)
# The full list was thinned out, with hits kept by preference.
# TTR transcr act – TTR transcription activators in neuroblastoma reporter cells, primary screen, cell-based, luminescence, SH-SY5Y, TTR promoter Gaussia luciferase. AID 1117267, 2014. 92,000 tested, 1.3% active. activation, % at 16.7 µM. 100% = recombinant luciferase protein wells;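 active = activation above the mean of all tested compounds plus 3 SD, cut at about 9.5% in these data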;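 also: cells exposed to compounds for one day before reading; 0% = median of all test compound wells on the plate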
# TTR inh HuH7 – TTR promoter reporter inhibitors in hepatoma cells, counter-screen for TTR transcription activator project, cell-based, luminescence, HuH7 hepatoma; 1,100 tested, 4% active; shares compounds with TTR transcr act; HuH7 TTR promoter-Gaussia luciferase reporter; inhibition, % at 16.7 µM;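 active = average inhibition above the solvent-only control wells' mean plus 3 SD, cut at about 15% in these data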;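 also: 0% = cells with DMSO only and 100% = cells with inhibitor control FD; inhibitors lower well luminescence so higher value means more inhibition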
# TTR act confirm – TTR transcription activators, retest, confirmation, cell-based, luminescence, SH-SY5Y, triplicate | 1,100 tested, under 10 active | activation, % at 16.7 µM | shares compounds with TTR transcr act | SHSY5Y TTR promoter Gaussia luciferase; 100% = purified Lucia enzyme wells, no cells;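 active = mean activation above a set limit taken from the earlier primary screen, cut at about 11% in these data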;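 also: 0% = DMSO-treated cells and 100% = recombinant Lucia luciferase without cells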
# Numbers without * were called inactive.
SMILES,TTR transcr act,others
C/C(=N\Nc1ccc(Cl)c(C(=O)O)c1)c1ccc2c(c1)OCO2,-0.1,
Cc1ccc(-c2cc3nc(-c4ccco4)cc(N4CCN(Cc5ccoc5)CC4)n3n2)cc1,-2.3,
O=C(NCCCc1ccccc1)[C@H](Cc1c[nH]c2ccccc12)NC1(C(=O)NCCc2c[nH]c3ccccc23)CCC1,-2.4,
CC1C(C#N)=C(N)OC2=C1C(=O)CC(c1ccccc1)C2 (centres undefined),15.1*,TTR inh HuH7=-13.5;TTR act confirm=-1.0
COc1ccc(CN2CCNC(=O)C2CC(=O)NC2CCCCCC2)c(F)c1 (centres undefined),-0.6,
C=CCN1C(=O)[C@H](CC(=O)N2CCN(C(=O)c3ccco3)CC2)[C@@]2(C(=O)OCC)CCCC=C12,3.3,
COc1ccc(-c2[nH]nc3oc(=O)cc(C)c23)cc1,16.1*,TTR inh HuH7=-17.5;TTR act confirm=-0.6
O=C(CN1C2=NCCCN2c2ccccc21)c1cccs1,0.9,
COc1ccc(C(C)(C)C)cc1S(=O)(=O)NCC1CCCO1 (centres undefined),0.8,
C=CCOC(=O)C1=C(C)NC(C)=C(C(=O)OCC=C)C1c1ccco1,0.0,
CC(C)N1CCCCC(NC(=O)c2ccccc2)C1=O (centres undefined),0.9,
O=C(Cn1nc(C(F)(F)F)c2c1CCCC2)NCc1ccco1,14.5*,TTR inh HuH7=-22.5;TTR act confirm=-0.5
Cc1ccnc(NC(=S)N2CCC(Nc3cccc(C(F)(F)F)c3)CC2)c1,4.6,
CCC(c1nnnn1Cc1cccs1)N1CCN(C2CCCC2)CC1 (centres undefined),-0.5,
C=CCn1c(C)cc(C(=O)CSc2nnc3c(Cl)cc(Cl)cn23)c1C,21.6*,TTR inh HuH7=-13.2;TTR act confirm=0.3
CC(C)CNC(=S)NC(=O)c1csc([N+](=O)[O-])c1,-2.1,
C=CC[C@@H](CC(=O)NCCO)C(=O)N[C@@H](C)COC(=O)[C@@H](CC=C)Cc1ccc(F)cc1,20.5*,TTR inh HuH7=-15.2;TTR act confirm=0.3
O=C(c1ccc(COCC(F)(F)F)o1)N1CCCCCC1,-0.7,
COc1cccc(C(O)c2nccn2Cc2ccccc2)c1OC (centres undefined),1.0,
C/C(=N\Nc1nc2ccccc2s1)c1ccc2c(c1)OCO2,11.3*,TTR inh HuH7=11.3;TTR act confirm=0.5
NC(=O)NCc1ccc(F)cc1,0.0,
C[C@@H]1CCN(C2CC2)S(=O)(=O)c2ccc(N3CC[C@@H](N(C)C)C3)cc2O1,0.3,
Cc1ccc(CN2CC=CCS2(=O)=O)cc1,-0.7,
O=C(COC(=O)c1ccccc1O)Nc1ccc(S(=O)(=O)N2CCCCC2)cc1,-4.0,
O=C1[C@H](c2ccccc2)[C@@H](c2ccncc2)N1c1ccncc1,-0.3,
SMILES,TTR transcr act,others
O=C(NCc1nc2ccccc2[nH]1)C1=C[C@H](C2CC2)C[C@H](OCCCCO)O1,10.1*,TTR inh HuH7=-26.0;TTR act confirm=0.0
O=C(OCC#CCSc1nnc(-c2cccc3ccccc23)o1)c1ccccc1F,2.4,
Nc1c(OS(=O)(=O)c2ccccc2)cccc1OS(=O)(=O)c1ccccc1,-1.0,
Cc1ccc(NC(=O)COC(=O)C2CC2)c(Br)c1,-0.4,
c1ccc2oc(-c3ccc(Nc4nc(N5CCOCC5)nc(N5CCOCC5)n4)cc3)nc2c1,10.4*,TTR inh HuH7=-7.2;TTR act confirm=-0.4
CC(=O)c1ccc(NC(=O)C(C)OC(=O)C2CC(=O)N(c3ccc4c(c3)OCCO4)C2)cc1 (centres undefined),2.1,
CCCC(=O)OCC(=O)Nc1ccccc1C#N,2.2,
OCCNc1nc2ccccc2nc1NCCO,0.6,
C=CCN1C(=O)[C@H](CC(=O)NCc2cccc3ccccc23)[C@@]2(C(=O)OCC)CCCC=C12,0.6,
CC(C)[C@@H](C)/C=C/[C@@H](C)[C@H]1CC[C@@H]2[C@]1(C)CCC1[C@]23C=C[C@]2(C[C@@H](O)CC[C@]12C)N(c1ccc(F)cn1)O3 (some centres undefined),0.7,
CC(=O)Nc1sc2c(c1-c1nc(-c3ccccc3)cs1)CCN(C(C)C)C2,-0.6,
COC(=O)C1CN(Cc2ccccc2)CCS(=O)(=O)N1Cc1cn(Cc2cccc(Cl)c2)nn1 (centres undefined),-0.8,
COC(=O)C12CCCN1C1C(=O)N(Cc3ccc(C(N)=O)cc3)CC1C2 (centres undefined),-0.7,
O=C1CN(C(=O)NCC(=O)N[C@H](C(=O)O)c2ccccc2)c2ccccc2N1,0.8,
CCOc1ccc(CCNC(=O)c2ccc3[nH]ccc3c2)cc1OCC,0.3,
CCOC(=O)c1c(C)n(C)c2ccc(OCC(O)CNC(CC)CO)cc12 (centres undefined),13.8*,TTR inh HuH7=-10.4;TTR act confirm=2.4
C[C@H]1[C@@H](NC(=O)C2CCCCC2)CC[C@@]23CCCN2C(=O)CCC[C@@H]13,-1.2,
O=C(O)Cc1n[nH]c(=O)c2ccccc12,4.8,
CCc1ccc(-n2ncc(Cl)c(Oc3ccc(OC)cc3)c2=O)cc1,-2.2,
CC(C)(C)NC(=O)CCCSc1nc2ccccc2s1,-1.3,
Cc1ccnc(SCc2cc(=O)c(OC(=O)c3ccc(C#N)cc3)co2)n1,-0.6,
CN(C)c1ccc(C(C(=O)NC2CCCCC2)N(Cc2ccco2)C(=O)c2snc(C(N)=O)c2N)cc1 (centres undefined),11.5*,TTR inh HuH7=7.3;TTR act confirm=-1.1
CC1CCN(C(=O)CSc2nnc(-c3cccs3)o2)CC1,-0.9,
COC(=O)c1ccccc1SC1CC(=O)N(c2ccccc2)C1=O (centres undefined),20.6*,TTR inh HuH7=-13.5;TTR act confirm=-0.2
CCOC(=O)N1CCN(C(=O)C[C@@H]2C(=O)N3CCCC4=C3[C@@]2(C(=O)OC)CCCC4)CC1,-0.6,
SMILES,TTR transcr act,others
CC(C)n1nnnc1C1(C)CN(S(C)(=O)=O)CC(=O)N1Cc1cccc(C(F)(F)F)c1 (centres undefined),-1.2,
COC(=O)[C@H](C)NC(=O)[C@H](CC(C)C)NC(=O)OC(C)(C)C,-2.0,
CN(Cc1ccccc1)C(=O)OCc1cn(Cc2c(F)cccc2F)nn1,-1.3,
O=C(CSC(=S)N1CCCC1)c1ccccc1,0.0,
COc1ccc(N2CCN(C(=O)c3ccncc3)CC2)cc1,-0.9,
CCN(C[C@H]1N[C@@](Cc2ccccc2)(C(=O)OC)[C@H]2C(=O)N(Cc3ccccc3)C(=O)[C@@H]12)C(=O)COC,0.1,
C=CCN1C(=O)[C@H](CC(=O)N2CCSCC2)[C@@]2(C(=O)OCC)CCCC=C12,0.0,
CCCCN(C(=O)c1cccc(S(=O)(=O)N2CCN(Cc3ccccc3)CC2)c1)c1ccccc1,26.7*,TTR inh HuH7=-3.6;TTR act confirm=-0.3
CC12COC3(C(=O)NCCc4ccccc4)CC1CCC32C (centres undefined),3.1,
CCCCCCC/C=C(\C)[C@@H](O)[C@@H](C)C(=O)N1CCC[C@@H]1C(=O)O[C@H](C(=O)O[C@@H](C)C(=O)O)[C@@H](C)CC,0.5,
COc1cc(/C=C/C(=O)O)cc(S(=O)(=O)NNC(=O)c2cc(C)oc2C)c1OC,4.0,
COP1(=O)CCOCC[C@H](CC(C)C)NC(=O)[C@H](CC(C)C)N1 (some centres undefined),-1.4,
